The target of assay [1] is human Norepinephrine Transporter (NET), SLC6A2 (gene 6530) (UniProt P23975). The assay can be described thus: NVS_TR_hNET: NovaScreen (NVS) Transporter Assay for human Norepinephrine Transporter (NET) (AID 2283377; active = hit-call score of the fitted dose curve at least 0.9, where 1 is the maximum;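 also: cell-free membrane protein extracted from CHO cells expressing human NET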). The method in brief:
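Radioligand binding to human NET in cell-free CHO-derived protein preparations, read by filter-based scintillation counting 1 hour after dosing. Loss of signal versus DMSO baseline indicated displacement; primary screening in duplicate at 25 uM, actives then titrated.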

The subject of assay [2] is Thyroperoxidase (TPO), gene 54314. The assay can be described thus: CCTE_Simmons_AUR_rTPO: CCTE's Amplex UltraRed Assay for Thyroperoxidase (TPO) Inhibition, Simmons Lab (AID 2283662; active = hit-call score of the fitted dose curve at least 0.9, where 1 is the maximum;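 also: potency for loss of signal meaning inhibition of peroxidase activity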). The method in brief: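 Rat thyroid microsomes (5 ug protein) with 25 uM Amplex UltraRed and 300 uM H2O2 in 200 mM phosphate buffer, 30 min at 37C in dark; fluorescence 544/590 nm. Eight concentrations, 5 nM–87.5 uM final, 0.5% DMSO, triplicate biological replicates.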

Assay [3] can be described thus: CCTE_Simmons_CellTiterGLO_HEK293T: Viability Assessment in CCTE's Assays for Thyroperoxidase (TPO) Inhibition, Simmons Lab (AID 2283665; active = hit-call score of the fitted dose curve at least 0.9, where 1 is the maximum;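 as to AC50: cells exposed to compound for 24 h before readout; actives reduce ATP signal below DMSO vehicle meaning cytotoxicity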). The method in brief: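 HEK293T cells in DMEM with 1% FBS, dosed 24 h at 37C with 8 concentrations, 5 nM–87.5 uM final, 0.5% DMSO. ATP measured by CellTiter Glo luminescence; loss of signal vs DMSO, three biological replicates.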
Background: Cellular ATP, detected with luciferase, serves as a proxy for viable cell number.

In assay [4] the target is Bile acid receptor (Homo sapiens) (UniProt Q96RI1). Briefly: OT_FXR_FXRSRC1_0480: Odyssey Thera (OT) 8-hour HEK293T Protein-Complementation Assay for Farnesoid X receptor/SRC-1 Co-activator (AID 2283383; active = hit-call score of the fitted dose curve at least 0.9, where 1 is the maximum). An outline of the steps: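 HEK293T protein-fragment complementation assay: FXR and SRC-1 coactivator are fused to reporter fragments, and their interaction restores a fluorescent reporter. Readout was taken 8 h after dosing, with gain of signal fit relative to DMSO.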

The nature of assay [5]: CEETOX_H295R_MTT_cell_viability: Viability Assessment in the CeeTox HT-H295R MTT Assay (AID 2283718). The method in brief: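 H295R cells prestimulated 48 h with 10 uM forskolin, then exposed 48 h to test chemical (0.1% DMSO final). Viability by MTT (0.5 mg/ml, 4 h, 37 C), absorbance 570/650 nm; percent change versus DMSO, bidirectional fit.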
The target of assay [6] is human Peroxisome Proliferator-activated Receptor alpha (PPARa), PPARA (gene 5465) (UniProt Q07869). Briefly: NVS_NR_hPPARa: NovaScreen (NVS) Nuclear Receptor Binding Assay for human Peroxisome Proliferator-activated Receptor alpha (PPARa) (AID 2283359; active = hit-call score of the fitted dose curve at least 0.9, where 1 is the maximum;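 also: activity means loss of TR-FRET signal versus DMSO baseline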). The method in brief: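 Cell-free binding assay with extracted human protein, read by TR-FRET 1 h after chemical dosing. Loss of signal relative to DMSO baseline indicates binding. Primary screen used duplicate single concentration (25 uM); actives followed up in concentration series.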

The target in assay [7] is rat Thyrotropin Releasing Hormone Receptor (TRH), Trhr (gene 25570) (UniProt Q01717). The assay can be described thus: NVS_GPCR_rTRH: NovaScreen (NVS) G Protein-Coupled Receptor Assay for rat Thyrotropin Releasing Hormone Receptor (TRH) (AID 2283329; active = hit-call score of the fitted dose curve at least 0.9, where 1 is the maximum;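 also: hit means lower bound tracer signal versus DMSO baseline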). An outline of the steps:
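Rat forebrain membranes; radioligand displacement at TRH receptor by filter-based scintillation counting, read 4 h after dosing. Duplicate single-point screen at 25 uM, actives rerun in concentration series; loss of signal relative to DMSO.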

Assay [8] deals with Nuclear receptor subfamily 1 group I member 2 (Homo sapiens) (UniProt O75469). The assay can be described thus: NVS_NR_hPXR: NovaScreen (NVS) Nuclear Receptor Binding Assay for human Pregnane X Receptor (PXR) (AID 2283365; active = hit-call score of the fitted dose curve at least 0.9, where 1 is the maximum;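 also: a drop in FRET signal versus DMSO baseline means the compound binds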). An outline of the steps:
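Binding was measured by time-resolved fluorescence resonance energy transfer after a 2 h exposure of extracted human PXR protein without cells. Compounds were first tested at 25 uM in duplicate, with concentration series for actives; DMSO defined baseline.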

Assay [9] addresses human Phosphoinositide 3-kinase alpha (PI3Ka), PIK3CA (gene 5290) (UniProt P42336). Briefly: NVS_ENZ_hPI3Ka: NovaScreen (NVS) Enzymatic Assay for human Phosphoinositide 3-kinase alpha (PI3Ka) (AID 2283196; active = hit-call score of the fitted dose curve at least 0.9, where 1 is the maximum). An outline of the steps: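 Recombinant human PI3Kα with fluorescent substrate, 1 h, product separated by electrophoretic mobility shift; 25 uM duplicate screen, hits (e.g., 30% inhibition) retested singly up to 50 uM; loss of signal vs DMSO.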

A short description of assay [10]: CCTE_Shafer_MEA_acute_spike_number: CCTE's Neural Acute Assay for Total Number of Spikes, Shafer Lab (AID 2284008). An outline of the steps: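 Cortical neurons from rat, matured to DIV 13 or 15 on microelectrode arrays, are recorded at 37 C before and during 40-min exposure to 0.03-40 uM compound. Wells need >/= 10 active electrodes.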
Assay [11] can be described thus: CCTE_Shafer_MEA_acute_burst_number: CCTE's Neural Acute Assay for Single-Electrode Bursts, Shafer Lab (AID 2284013). The method in brief: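 Rat cortical cultures, DIV 13/15; 40 min baseline, then 40 min with compound 0.03-40 uM, 37 C. Spikes: 300-5000 Hz band-pass, threshold 8x rms noise. Readout = % change in single-electrode bursts vs baseline, loss-of-signal fit.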

Assay [12] in a line: CCTE_Shafer_MEA_acute_burst_duration_mean: CCTE's Neural Acute Assay for Mean Burst Duration, Shafer Lab (AID 2284014).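 Also: hits are decreases in mean burst duration relative to DMSO controls.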 An outline of the steps:
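Primary rat cortical neurons on 16-electrode MEA wells, treated on DIV 13 or 15 with compound (0.03-40 uM; ≥3 wells each). 40-min baseline and 40-min exposure recordings at 37 C; percent change in mean burst duration per well versus DMSO.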

A short description of assay [13]: CCTE_Shafer_MEA_acute_per_burst_spike_number_mean: CCTE's Neural Acute Assay for Average Number of Spikes Per Burst, Shafer Lab (AID 2284015).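 Also: hits are decreases in mean spikes per burst versus baseline.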 An outline of the steps:
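Rat primary cortical neurons on 48-well MEAs (DIV 13 or 15) were treated with 0.03-40 uM compound at 37 C. Mean spikes per burst over 40 min were recorded before and after exposure and expressed as percent change from baseline, relative to DMSO.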

Assay [14] in a line: CCTE_Shafer_MEA_acute_interburst_interval_mean: CCTE's Neural Acute Assay for Mean Interburst Interval, Shafer Lab (AID 2284016).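 Also: percent change of mean interburst interval versus each well's own pre-dose baseline; curves fitted for decrease in interburst interval relative to DMSO.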 An outline of the steps: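 Rat primary cortical neurons on 48-well MEAs at DIV 13 or 15 were exposed acutely to 0.03-40 uM. Spikes detected at 8x rms noise, 37 C. Mean interburst interval from 40 min recordings expressed as percent change from 40 min pre-treatment baseline.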

Assay [15] in a line: CCTE_Shafer_MEA_acute_burst_percentage_mean: CCTE's Neural Acute Assay for Percentage of Spikes in a Burst, Shafer Lab (AID 2284017).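 As to AC50: curve fitted for loss of signal so potency reflects decreased burst percentage.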 An outline of the steps: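 Primary rat cortical neurons on 48-well MEA plates, treated on DIV 13 or 15 at 0.03-40 uM. Spikes detected at 8x rms noise at 37C; percent change from 40-min baseline to 40-min post-dose recording, fitted versus DMSO.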

Assay [16] can be described thus: CCTE_Shafer_MEA_acute_burst_percentage_std: CCTE's Neural Acute Assay for Standard Deviation of Burst Percentage, Shafer Lab (AID 2284018).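 Also: fitted in the negative direction so actives lower burst percentage SD.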 An outline of the steps: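 Primary rat cortical neurons on 16-electrode MEA wells were recorded 40 min at baseline (DIV 13 or 15), then 40 min after compound (0.03-40 uM), at 37 C. Well value is SD across electrodes of spikes-in-bursts/total spikes; endpoint is percent change, DMSO-referenced.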

Assay [17] is described as follows: CCTE_Shafer_MEA_acute_per_network_burst_spike_number_mean: CCTE's Neural Acute Assay for Average Number of Spikes in a Network Burst, Shafer Lab (AID 2284019).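 As to AC50: curve fitted for loss of signal so actives reduce spikes per network burst.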 The method in brief:
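Primary rat cortical neurons on 16-electrode MEA wells, DIV 13 or 15, 37 C; 40-min baseline then 40-min recording with compound (0.03-40 uM). Spikes per network burst (total spikes/number of bursts) expressed as percent change from baseline, DMSO reference.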

Assay [18] can be described thus: CCTE_Shafer_MEA_acute_per_network_burst_spike_number_std: CCTE's Neural Acute Assay for Standard Deviation of Number of Spikes in a Network Burst, Shafer Lab (AID 2284020).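 Also: fitted for decrease in spike-number SD versus DMSO so actives lower it.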 An outline of the steps:
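Primary rat cortical neurons on 48-well MEAs (16 electrodes/well) recorded at DIV 13 or 15: 40-min baseline, then 40 min with compound (0.03-40 uM), 37 C. Value is percent change in SD of spikes per network burst, relative to DMSO.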

The target in assay [19] is Peroxisome proliferator-activated receptor gamma (Homo sapiens) (UniProt P37231). Briefly: NVS_NR_hPPARg: NovaScreen (NVS) Nuclear Receptor Binding Assay for human Peroxisome Proliferator-activated Receptor gamma (PPARg) (AID 2283370; active = hit-call score of the fitted dose curve at least 0.9, where 1 is the maximum). An outline of the steps:
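Fluorescence polarization measures competitive binding to extracted PPARg in a cell-free format. Reading is taken at 2 h; activity is signal loss relative to DMSO. Screening at 25 uM in duplicate preceded confirmatory dose series.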

The subject of assay [20] is Sodium/Iodide Symporter (NIS), SLC5A5 (gene 6528). Briefly: CPHEA_Stoker_NIS_Inhibition_RAIU: CPHEA's Radioactive Iodide Uptake (RAIU) Assay for Sodium/Iodide Symporter (NIS) Inhibition, Stoker and Laws Labs (AID 2283841; active = hit-call score of the fitted dose curve at least 0.9, where 1 is the maximum). The method in brief:
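hNIS-HEK293T-EPA cells incubated 2 h at room temperature with compound (0.001–100 uM, 0.5% DMSO) and 329 pM final 125I in HBSS/10 mM HEPES, pH 7.4. Intracellular 125I counted; normalised to DMSO maximal uptake, triplicate, three biological replicates.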

The text below walks through data of PubChem BioAssay (EPA / NIEHS).

Each structure is given as a SMILES string. Results filed as inconclusive are left out. Calls of active or inactive are those of the source. The calls were made as follows, unless noted: active = hit-call score of the fitted dose curve at least 0.9, where 1 is the maximum; inactive = score below 0.9.

human Phosphoinositide 3-kinase alpha (PI3Ka), PIK3CA (gene 5290), sequence (P42336 whole entry, looked up): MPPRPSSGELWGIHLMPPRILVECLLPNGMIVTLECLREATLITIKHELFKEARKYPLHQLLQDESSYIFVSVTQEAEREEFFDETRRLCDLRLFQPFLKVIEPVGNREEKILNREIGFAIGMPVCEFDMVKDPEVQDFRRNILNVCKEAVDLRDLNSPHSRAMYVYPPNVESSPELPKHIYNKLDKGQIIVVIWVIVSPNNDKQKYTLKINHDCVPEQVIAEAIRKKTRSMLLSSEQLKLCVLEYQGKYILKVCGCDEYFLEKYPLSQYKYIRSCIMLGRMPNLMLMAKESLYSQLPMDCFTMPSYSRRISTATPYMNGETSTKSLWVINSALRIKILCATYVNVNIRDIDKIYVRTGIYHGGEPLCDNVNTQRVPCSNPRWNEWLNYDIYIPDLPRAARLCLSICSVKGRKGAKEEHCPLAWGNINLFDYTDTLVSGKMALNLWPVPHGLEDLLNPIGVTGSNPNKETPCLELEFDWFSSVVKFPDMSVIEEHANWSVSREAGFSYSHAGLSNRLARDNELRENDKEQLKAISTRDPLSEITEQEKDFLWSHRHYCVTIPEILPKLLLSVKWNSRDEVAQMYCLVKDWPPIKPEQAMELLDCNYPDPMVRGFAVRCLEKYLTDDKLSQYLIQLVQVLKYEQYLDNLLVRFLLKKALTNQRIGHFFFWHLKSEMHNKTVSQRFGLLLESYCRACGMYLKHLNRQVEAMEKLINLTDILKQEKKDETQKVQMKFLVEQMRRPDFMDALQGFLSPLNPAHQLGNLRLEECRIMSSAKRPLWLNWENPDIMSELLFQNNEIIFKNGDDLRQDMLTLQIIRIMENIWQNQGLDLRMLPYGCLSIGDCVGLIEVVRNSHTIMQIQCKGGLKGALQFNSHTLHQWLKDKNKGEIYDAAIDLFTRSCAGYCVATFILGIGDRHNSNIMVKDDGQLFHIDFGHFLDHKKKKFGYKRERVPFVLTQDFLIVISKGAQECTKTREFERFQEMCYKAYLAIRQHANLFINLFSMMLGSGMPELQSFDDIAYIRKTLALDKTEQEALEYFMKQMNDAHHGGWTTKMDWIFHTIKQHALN
human Norepinephrine Transporter (NET), SLC6A2 (gene 6530), sequence (P23975 whole entry, looked up): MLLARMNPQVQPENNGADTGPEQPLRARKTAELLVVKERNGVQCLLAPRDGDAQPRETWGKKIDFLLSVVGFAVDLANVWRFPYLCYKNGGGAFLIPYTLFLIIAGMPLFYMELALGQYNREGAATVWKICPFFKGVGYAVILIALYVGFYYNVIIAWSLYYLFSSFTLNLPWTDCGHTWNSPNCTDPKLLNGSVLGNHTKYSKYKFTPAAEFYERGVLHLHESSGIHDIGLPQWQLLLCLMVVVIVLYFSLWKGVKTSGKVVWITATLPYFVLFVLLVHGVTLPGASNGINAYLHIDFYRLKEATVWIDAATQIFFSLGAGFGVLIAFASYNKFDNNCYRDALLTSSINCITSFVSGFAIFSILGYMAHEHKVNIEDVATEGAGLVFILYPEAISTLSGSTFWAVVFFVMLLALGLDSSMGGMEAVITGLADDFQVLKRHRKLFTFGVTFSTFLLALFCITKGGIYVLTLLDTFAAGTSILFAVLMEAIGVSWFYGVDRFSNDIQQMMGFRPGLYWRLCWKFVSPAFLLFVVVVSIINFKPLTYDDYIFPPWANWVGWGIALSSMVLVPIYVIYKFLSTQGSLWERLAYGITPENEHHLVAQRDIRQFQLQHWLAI
Peroxisome proliferator-activated receptor gamma (Homo sapiens), sequence (P37231 whole entry, looked up): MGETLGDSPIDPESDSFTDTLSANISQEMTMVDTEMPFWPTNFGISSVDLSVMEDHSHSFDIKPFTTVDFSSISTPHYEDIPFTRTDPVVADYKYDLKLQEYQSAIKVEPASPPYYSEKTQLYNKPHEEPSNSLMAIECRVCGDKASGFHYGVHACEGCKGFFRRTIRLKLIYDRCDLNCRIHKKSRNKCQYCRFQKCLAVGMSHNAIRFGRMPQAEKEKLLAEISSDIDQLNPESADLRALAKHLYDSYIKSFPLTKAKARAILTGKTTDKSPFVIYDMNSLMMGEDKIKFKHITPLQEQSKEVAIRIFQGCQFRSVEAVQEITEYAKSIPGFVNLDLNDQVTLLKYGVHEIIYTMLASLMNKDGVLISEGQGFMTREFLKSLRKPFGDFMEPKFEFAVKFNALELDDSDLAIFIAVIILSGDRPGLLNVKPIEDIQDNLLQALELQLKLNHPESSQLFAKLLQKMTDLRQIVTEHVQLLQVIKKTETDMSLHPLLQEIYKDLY
Nuclear receptor subfamily 1 group I member 2 (Homo sapiens), sequence (O75469 whole entry, looked up): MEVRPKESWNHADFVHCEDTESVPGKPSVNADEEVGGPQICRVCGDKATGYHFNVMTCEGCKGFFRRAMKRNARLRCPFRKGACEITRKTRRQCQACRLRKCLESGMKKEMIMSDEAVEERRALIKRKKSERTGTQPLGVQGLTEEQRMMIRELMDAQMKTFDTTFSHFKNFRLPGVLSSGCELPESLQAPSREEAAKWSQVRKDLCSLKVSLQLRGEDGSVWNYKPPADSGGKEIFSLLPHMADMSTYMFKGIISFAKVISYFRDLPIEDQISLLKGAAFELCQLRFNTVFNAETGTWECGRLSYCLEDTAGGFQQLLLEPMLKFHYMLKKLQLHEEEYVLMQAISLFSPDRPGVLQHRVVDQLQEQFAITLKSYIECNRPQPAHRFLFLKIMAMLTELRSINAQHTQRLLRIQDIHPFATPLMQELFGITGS
rat Thyrotropin Releasing Hormone Receptor (TRH), Trhr (gene 25570), sequence (Q01717 whole entry, looked up): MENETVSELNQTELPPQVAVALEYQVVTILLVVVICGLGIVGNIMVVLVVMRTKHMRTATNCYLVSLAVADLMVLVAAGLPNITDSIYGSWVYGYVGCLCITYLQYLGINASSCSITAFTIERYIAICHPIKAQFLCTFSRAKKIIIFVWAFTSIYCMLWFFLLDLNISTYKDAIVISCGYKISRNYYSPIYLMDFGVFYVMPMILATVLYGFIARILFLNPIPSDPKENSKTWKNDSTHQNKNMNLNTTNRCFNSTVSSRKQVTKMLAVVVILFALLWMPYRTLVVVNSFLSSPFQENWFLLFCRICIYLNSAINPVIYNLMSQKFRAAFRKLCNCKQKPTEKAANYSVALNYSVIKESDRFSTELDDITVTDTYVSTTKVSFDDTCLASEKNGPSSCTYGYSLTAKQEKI
Bile acid receptor (Homo sapiens), sequence (Q96RI1 whole entry, looked up, the tested form may be a part): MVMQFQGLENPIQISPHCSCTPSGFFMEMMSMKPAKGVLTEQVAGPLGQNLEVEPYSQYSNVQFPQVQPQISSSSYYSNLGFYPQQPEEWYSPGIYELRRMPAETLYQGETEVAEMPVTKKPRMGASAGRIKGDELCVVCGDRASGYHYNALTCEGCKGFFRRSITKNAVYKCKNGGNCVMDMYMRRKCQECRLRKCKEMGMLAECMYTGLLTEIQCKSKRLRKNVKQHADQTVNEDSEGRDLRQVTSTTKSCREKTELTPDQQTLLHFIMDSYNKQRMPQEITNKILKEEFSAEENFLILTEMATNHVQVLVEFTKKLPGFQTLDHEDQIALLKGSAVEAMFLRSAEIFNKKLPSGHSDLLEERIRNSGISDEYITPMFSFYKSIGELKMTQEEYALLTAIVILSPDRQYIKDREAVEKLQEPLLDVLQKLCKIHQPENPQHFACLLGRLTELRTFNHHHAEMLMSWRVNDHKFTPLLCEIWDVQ
human Peroxisome Proliferator-activated Receptor alpha (PPARa), PPARA (gene 5465), sequence (Q07869 whole entry, looked up): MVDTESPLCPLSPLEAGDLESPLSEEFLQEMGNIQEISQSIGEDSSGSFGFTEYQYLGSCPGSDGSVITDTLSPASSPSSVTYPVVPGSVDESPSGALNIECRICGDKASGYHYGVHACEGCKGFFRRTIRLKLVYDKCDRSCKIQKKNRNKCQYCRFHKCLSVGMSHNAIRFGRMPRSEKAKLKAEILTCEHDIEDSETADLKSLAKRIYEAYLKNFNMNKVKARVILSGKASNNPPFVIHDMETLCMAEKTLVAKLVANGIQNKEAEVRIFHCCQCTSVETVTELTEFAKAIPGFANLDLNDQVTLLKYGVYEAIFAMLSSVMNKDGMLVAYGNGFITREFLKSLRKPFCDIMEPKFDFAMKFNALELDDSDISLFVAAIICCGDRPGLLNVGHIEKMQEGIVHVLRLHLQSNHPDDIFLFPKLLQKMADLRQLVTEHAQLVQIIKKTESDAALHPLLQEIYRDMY

On to `CN(C)c1ccc(C(c2ccccc2)c2ccc(N(C)C)cc2)cc1`, for which the AC50 in assay [1] is 31.7 µM (active); in assay [2] it was 10.6 µM (active); in assay [3], 25.3 µM (active).

Consider `O=C1NC(=O)[C@@H]2CC=CC[C@H]12`, for which, in assay [1], the molecule was called inactive.

On to `CCCCOC(=O)COc1ccc(Cl)cc1Cl`, for which the outcome in [4] and in assay [5] was inactive.

With `CC1=NN(c2cc(Cl)c(S(=O)(=O)O)cc2Cl)C(=O)C1N=Nc1ccc(S(=O)(=O)O)cc1` (centres undefined), the call in assay [6] was inactive.

Turning to `C=C1CC[C@H]2C[C@@H]1C2(C)C`, the call in [7] and in [8] was inactive.

Consider `CC1(C)S[C@@H]2[C@H](NC(=O)[C@H](N)c3ccccc3)C(=O)N2[C@H]1C(=O)O`, for which the AC50 was 12.5 µM (active) in assay [9], 1.61 µM (active) in assay [14] and 0.0814 µM (active) in [15]. The molecule was classed as inactive in assay [10], in assay [11], in assay [12], in assay [13], in assay [16] and in assay [17]. Also, the outcome in [18] was inactive.

For `Nc1ccc(S(=O)(=O)Nc2cnc3ccccc3n2)cc1`, the outcome in assay [8] was inactive. For the same molecule, the AC50 in assay [2] is 0.715 µM (active).

On to `Cc1cc(C)c(S(=O)(=O)O)cc1N=Nc1cc(S(=O)(=O)O)c2ccccc2c1O`, for which the molecule was classed as inactive in assay [7] and in assay [19]. Also, the AC50 in assay [2] is 14.5 µM (active); in assay [3], 13.1 µM (active).

For the molecule `CCOC(=O)CC(=O)OCC`, in assay [4], the outcome was inactive.

For the molecule `Cc1cccnc1`, the result in assay [19] and in [20] was inactive.

As for `F[B-](F)(F)F`, the outcome in assay [19] was inactive. Also, in assay [20], the AC50 is 0.82 µM (active).

Consider `Cc1ccccc1S(N)(=O)=O`, for which the molecule was called inactive in [9].

As for `CN(C)CCC(c1ccc(Cl)cc1)c1ccccn1` (centres undefined), the AC50 in assay [1] was 7.29 µM (active); in assay [13], 24.3 µM (active); in assay [14] it was 23.9 µM (active); in assay [15], 23.8 µM (active); in [16], 27.1 µM (active); in [17], 3.62 µM (active). Besides, the AC50 in assay [18] is 19.5 µM (active). The result in assay [10], in assay [11] and in assay [12] was inactive.

On to `NC(N)=Nc1nc(CSCCC(N)=NS(N)(=O)=O)cs1`, for which the outcome in assay [10], in assay [11], in assay [12], in assay [13], in assay [14] and in [15] was inactive. For the same molecule, the outcome in [16], in [17] and in [18] was inactive.

Consider `CCCCC(CC)COC(=O)CS` (centres undefined), for which the result in assay [6] and in assay [3] was inactive. Further, the AC50 in assay [2] was 25.6 µM (active).

As to `CCCOCCC`, the molecule was classed as inactive in assay [9].

By AC50 is commonly meant the midpoint of the concentration-response curve, whichever way the signal moves.
